Compound activity from PubChem BioAssay.
Tau fibril ThT: qHTS for Inhibitors of Tau Fibril Formation, Thioflavin T Binding; Microtubule-associated protein tau (Homo sapiens), P10636; recombinant tau K18 P301L, heparin-induced fibrillization, ThT fluorescence; Potency, µM (doses to about 57.4 µM), for inactives: top-dose activity, negative = inhibition, actives largely listed as inhibitors; 2.1% of 270,000 active; AID 1460, 2008; note: potency is the fitted concentration of half-maximal effect; nearly all actives have a fitted effect of over 55% in size
Target sequence (P10636 561-689 P618L limits assumed): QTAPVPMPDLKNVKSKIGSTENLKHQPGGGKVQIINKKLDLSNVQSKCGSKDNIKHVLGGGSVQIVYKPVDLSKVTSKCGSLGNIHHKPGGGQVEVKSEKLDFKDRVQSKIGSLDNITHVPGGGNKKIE
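In this qHTS, human K18 P301L tau is incubated with compound and heparin for 6 hr at 37 C, and Thioflavin T fluorescence then reports fibril load.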
FBPA coupling cs: qHTS Assay for Inhibitors of Fructose-1,6-bisphosphate Aldolase from Giardia Lamblia: Coupling assay counterscreen | coupling enzyme system counterscreen, AmpLite Red fluorescence | activity change, negative = inhibition, % at 58.2 µM, hits read low | 0.67% of 290,000 active; in the data active = activity change below about -30%
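Counterscreen of the coupled detection system alone, without aldolase: glyceraldehyde-3-phosphate coupling enzymes plus AmpLite Red readout. Compounds at 57.5 uM final, 10 min RT preincubation, 20 min RT reaction, fluorescence 525/598 nm.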
Tau fluor cs: Counterscreen qHTS for Inhibitors of Tau Fibril Formation, Fluorescence Polarization | AID 1463, 2008 | 0.93% of 280,000 active | tau K18 P301L (four-repeat tau fragment) Alexa594 fluorescence, heparin fibrillization | Potency, µM (top dose mostly 57.7 µM), for inactives: top-dose activity change, negative = decrease; note: potency is the fitted concentration of half-maximal effect; nearly all actives have a fitted effect of over 55% in size
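Human K18 P301L tau (15 uM unlabeled plus 0.24 uM Alexa 594-labeled, final) in 100 mM sodium acetate pH 7 was mixed with compound and 20 uM heparin and incubated 6 hr at 37 C.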
Tau FP inhib: qHTS for Inhibitors of Tau Fibril Formation, Fluorescence Polarization | K18 P301L tau heparin fibrillization, Alexa594 FP, 6 h | Potency, µM (doses to about 57.7 µM), without a hit: top-dose activity, negative = inhibition, hits mostly inhibitors | 0.39% of 280,000 active; note: potency is the fitted concentration of half-maximal effect; nearly all actives have a fitted effect of over 55% in size
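Read-out: fluorescence polarization of Alexa 594-labeled tau (0.24 uM), 555 nm excitation, 632 nm emission. Mixtures held 15 uM unlabeled K18 P301L, compound and 20 uM heparin, pH 7 acetate buffer, incubated 6 hr at 37 C.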
JMJD2E inh: qHTS Assay for Inhibitors of Human Jumonji Domain Containing 2E (JMJD2E). Potency, µM (doses to about 57.1 µM), without a hit: top-dose activity change, negative = inhibition, actives largely listed as inhibitors. Lysine-specific demethylase 4E (Homo sapiens), B2RXH2. AID 2147, 2009. JMJD2E catalytic domain, FDH-coupled NADH fluorescence (FDH is formaldehyde dehydrogenase). 1.6% of 230,000 active; active = well fitted inhibition curve with a large enough effect, not every such curve was filed as active; inconclusive = small, poorly fitted or top-dose-only effect, or another doubt; inactive = no such curve, though single readings can be large or run the other way;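 note: potency is the fitted concentration of half-maximal effect; 0% = wells with enzyme and -100% = buffer wells without enzyme; nearly all actives have a fitted effect of over 50% in size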
Target sequence (B2RXH2 1-337 limits assumed): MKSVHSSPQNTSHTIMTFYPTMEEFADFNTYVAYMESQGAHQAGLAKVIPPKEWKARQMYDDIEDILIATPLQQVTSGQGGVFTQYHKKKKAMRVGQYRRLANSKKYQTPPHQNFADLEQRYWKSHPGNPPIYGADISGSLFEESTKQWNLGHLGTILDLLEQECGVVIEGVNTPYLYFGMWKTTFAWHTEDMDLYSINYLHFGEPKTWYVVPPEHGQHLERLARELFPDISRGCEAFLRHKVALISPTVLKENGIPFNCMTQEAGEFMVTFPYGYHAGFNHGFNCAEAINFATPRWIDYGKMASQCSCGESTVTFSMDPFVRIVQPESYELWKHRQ
Sfp inh: qHTS Assay for Inhibitors of Bacillus subtilis Sfp phosphopantetheinyl transferase (PPTase) | 4'-phosphopantetheinyl transferase ffp (Bacillus subtilis), Q9F4F7 | Biochemical Sfp PPTase activity, qHTS | Potency, µM, for the others: largest response in the series, negative = inhibition, usual class: inhibitors | 3.5% of 310,000 active;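 note: the enzyme is Sfp with the accession as filed and its product quenches rhodamine fluorescence; potency is the fitted concentration of half-maximal effect; 0% = enzyme reaction without inhibitor and -100% = no enzyme wells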
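With Hepes-Na pH 7.6 buffer containing 10 mM MgCl2, Sfp (15 nM) modified BHQ-2-YbbR (12.5 uM) using rhodamine-CoA (5 uM). Two reads 30 minutes apart at 525/598 nm yielded each well's rate.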
Numbers without * were called inactive; ? = inconclusive; / = no result shown; [ ] = remark or other dose. Hits are enriched below; roughly 5.3% of the tested compounds scored in any of these assays. Unless noted, calls come from the whole dose curve; as a rule, active = well fitted curve in the direction sought with a large enough effect; inconclusive = small, poorly fitted or top-dose-only effect, or another doubt; inactive = no such curve, though single readings can be large; an effect the other way counts as inactive or inconclusive. Unless noted, % is set by controls: 0 for no effect and ±100 for the full control effect.

SMILES	Tau fibril ThT	FBPA coupling cs	Tau fluor cs	Tau FP inhib	JMJD2E inh	Sfp inh
O=C(NC(=S)Nc1ccc(Cc2ccncc2)cc1)c1ccc(F)cc1	-16%	3	-15%	-8%	-13%	50µM*
O=C(Nc1ccccc1)Nc1ccc(Br)c(Cl)c1	?	0	?	14µM*	4%	28%
COCCSc1ccccc1C(=O)NCc1ccco1	6%	-1	10%	-2%	6%	18µM*
COc1ccc(CCNCC(O)COc2cccc(Br)c2)cc1 (centres undefined)	-12%	-5	-15%	-7%	-12%	-26%
O=C(CN1C(=O)COc2ccccc21)N1CCCC1	/	1	/	/	/	14%
O=C(CCCCCNC(=O)c1ccccc1)N/N=C/c1ccc(O)cc1O	-6%	0	-1%	6%	20µM*	14%
Cc1ccc(C(=O)NC(=S)Nc2ccccc2C(F)(F)F)cc1	-10%	-2	-16%	?	2%	-8%
CC(C)c1onc(-c2c(Cl)cccc2Cl)c1COc1ccc(/C=C/c2cccc(C(=O)O)c2)c(Cl)c1	/	12	/	/	/	-28%
Cc1cccc(NC(=O)CSc2nnc(-c3ccco3)c(-c3ccco3)n2)c1	14µM*	-5	?	?	-19%	7.9µM*
COc1ccc(Nc2nc(N)nc(CSc3nnc(C)s3)n2)cc1	-9%	9	5%	4%	3%	7%
Cc1sc(N)nc1-c1ccc2c(c1)OCCO2	/	0	/	/	/	79µM*
COc1ccc(/C=C2/CCOC2=O)cc1	?	2	-20%	-11%	3%	5%
O=C1CC(c2ccco2)CC(O)=C1C=Nc1cc(Cl)ccc1Cl (centres undefined)	22µM*	1	-18%	?	0%	50µM*
Cc1nc2sc(C(c3ccco3)N3CCC(Cc4ccccc4)CC3)c(O)n2n1 (centres undefined)	?	3	-3%	5%	7%	35µM*
O=C(N/N=C/c1c[nH]c2ccccc12)c1ccccc1	/	0	/	/	/	5%
CCN(CC)S(=O)(=O)c1cc([N+](=O)[O-])ccc1NNC(=O)Nc1ccc(Cl)c(Cl)c1	-22%	-2	7.1µM*[quencher]	?	-17%	?
Cc1ccccc1-c1nc2scc(CCNS(=O)(=O)c3ccccc3)n2n1	-3%	/	-30%	-13%	/	/
CCOC(=O)c1sc2nc(-c3ccco3)c3c(c2c1N)CC(C)(C)OC3	?	-3	-27%	4%	?	8.9µM*
O=C(Oc1ccc(Cl)cc1)c1ccc(N2CCOCC2)c([N+](=O)[O-])c1	?	1	?	2%	7%	-4%
Cc1ccc2cc(C#N)c(NCCCNC(=O)C3CCCO3)nc2c1 (centres undefined)	-1%	-35*	-2%	7%	?	79µM*
COC(=O)CN1C(=O)[C@H]2[C@@H](c3ccc(C)o3)N3C(=O)CN(Cc4ccccc4)C(=O)[C@@]3(Cc3ccccc3)[C@H]2C1=O	/	0	/	/	/	?
